Measured values: PubChem BioAssay AID602254 (Broad Institute, 2012)
The whole screen tested about 1,000 compounds, of which fewer than 10 were called active. Not all results are given here. Entries with a potency or affinity are not part of this list. Unmarked numbers belong to inactive results.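 Rule for the calls: active = fitted half-maximal concentration no higher than twice the top valid tested dose, with signal falling; inconclusive = flat curve with 30 to 70% inhibition, or poor fit; inactive = the rest.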

These compounds were tested against Golgi-associated PDZ and coiled-coil motif-containing protein (Homo sapiens) (UniProt Q9HD26) (assay: CAL PDZ domain peptide-binding inhibitors, dose response, biochemical, fluorescence polarization, untagged CAL PDZ, cherry-pick, set 2 (AID 602254;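 note: 0% = DMSO neutral control and -100% = unlabeled peptide PRC23 positive control; more negative means stronger blocking of peptide binding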)). Conditions: Purified CAL PDZ, TMR peptide fluorescence polarization; series mostly up to 60 µM; activity change, negative = inhibition: at the top concentration.

Row | Compound | activity change, negative = inhibition [%]
1 | COc1ccccc1C(=O)Nc1cccc2nc(C)ccc12 | 0.557
2 | Cc1ccc(N(C)C(=O)C2CCCN2S(=O)(=O)c2cccc3nsnc23)cc1 (stereo not drawn) | 0.114
3 | O=C(Nc1ccc(F)cc1)C1CCCN1S(=O)(=O)c1cccc2nsnc12 (stereo not drawn) | 1.12
4 | O=C(Nc1cccc(O)c1)c1ccc(NC(=O)C2CCCO2)cc1 (stereo not drawn) | 0.422
5 | CC(=O)Nc1ccc(NC(=O)COC(=O)COc2ccc3ccccc3c2)cc1 | -1.38
6 | COc1ccccc1CNC(=O)COC(=O)CC1CC2CCC1C2 (stereo not drawn) | 5.21
7 | Cc1ccc(S(=O)(=O)Nc2c(C)n(C)n(-c3ccccc3)c2=O)cc1 | -1.36
8 | C=CC(=O)NCc1ccc(-c2csnn2)cc1 | -0.734
9 | CC(=O)NC(Cc1ccccc1)C(C)=O (stereo not drawn) | -0.274
10 | CCSc1nnc(NC(=O)CN2C(=O)NC3(CCCC3)C2=O)s1 | -1.53
11 | COc1ccc(NC2CCCN(C(=O)c3csc(C(C)C)n3)C2)cc1 (stereo not drawn) | -1.33
12 | O=C1OC(CO)CN1Cc1ccccc1 (stereo not drawn) | -3.64
13 | O=S1(=O)c2c(F)cccc2OC(COCc2ccccc2)CN1C1CCCC1 (stereo not drawn) | 9.91
14 | Cc1ccc(C)c(N(CC(=O)N2CCCC2)S(C)(=O)=O)c1 | 6.46
15 | COc1ccc(NC(=O)n2ncc3c(C)cccc32)cc1 | 2.29
16 | O=C(O)c1c(-c2ccc(Cl)cc2)cn2ccccc12 | -0.658
17 | O=C(NCc1ccncc1)C(=O)N/N=C/c1ccccn1 | -0.098
18 | O=C(COC(=O)COc1ccc(Br)cc1)NCC1CCCO1 (stereo not drawn) | -4.89
19 | CCCCN1CC(COCc2ccccc2)Oc2cccc(F)c2S1(=O)=O (stereo not drawn) | 0.998
20 | COc1ccccc1C(=O)Nc1ccc2c(c1)nc(CN1CCCCC1)n2C | 3.14
21 | COC(=O)Cc1ccc(NC(=S)Nc2cccc(C)n2)cc1 | 2.44
22 | O=C(CN1CCC(n2nnc3cc(C(F)(F)F)ccc32)CC1)Nc1ccc2c(c1)OCCO2 | -1.87
23 | CCOC(=O)C(/C=N/c1cc(C)nn1-c1ccccc1)=C(\C)O | 3.31
24 | CCc1ccc(C(=O)NNC(=O)c2c(CC)noc2C)cc1 | -3.88
25 | COc1ccc(/C=N/N2CCN(Cc3ccc(C)cc3)CC2)cc1Br | 1.63

Row | Compound | activity change, negative = inhibition [%]
26 | Cc1ccc(C(=O)NN2C(=O)c3ccc(S(=O)(=O)c4ccc(C(=O)O)cc4)cc3C2=O)cc1 | -1.61
27 | CC(C)CNC(=O)NC(=O)COC(=O)COc1ccc(Cl)cc1Cl | 1.9
28 | COc1ccccc1C(=O)Oc1ccccc1C(=O)Nc1ccccc1 | -11.9
29 | Cc1ccc2nc(NC(=O)COC(=O)c3ccncc3)sc2c1 | 2.09
30 | O=C(O)Cc1sc(-c2ccc(Cl)cc2)nc1-c1ccccc1 | 3.43
31 | Cc1noc(C)c1COc1cccc(C(=O)OC(C)C#N)c1 (stereo not drawn) | -4
32 | COc1ccc(CN2CCNC(=O)C2CC(=O)NC2CCCCCCC2)cc1OC (stereo not drawn) | 1.79
33 | CCC(C)(C(=O)NC1CCCCC1)N(C)C(=O)c1ccccn1 (stereo not drawn) | 0.953
34 | Cc1cc(CN(C)C(=O)C2CCC(=O)N(CCc3cccc(F)c3)C2)on1 (stereo not drawn) | -0.419
35 | Cc1onc(-c2c(Cl)cccc2Cl)c1C(=O)N1CCN(c2ncccn2)CC1 | 2.53
36 | CC(C)c1ccc(S(=O)(=O)N2CCN(C(=O)c3cccc(F)c3)CC2)cc1 | 4.73
37 | Cc1ccc(/C=N/N(C)S(=O)(=O)c2ccc(C)cc2)cc1 | -0.427
38 | CCOc1ccc(NC(=O)CCN2CCN(S(=O)(=O)c3ccc(F)cc3)CC2)cc1 | -0.08
39 | Cc1ccccc1C(=O)c1cccn1CC(=O)NCCC1=CCCCC1 | 0.05
40 | COc1ccccc1NC(=O)C1CCN(C(=O)NCc2ccccc2)CC1 | 0.179
41 | CCSc1ccccc1C(=O)NCCc1ccccc1 | -8.58
42 | COc1ccc(C)cc1NC(=O)Cn1c(=O)oc2ccccc21 | -1.95
43 | O=C(NNC(=O)C1CCC1)c1ccc(Br)cc1 | -0.869
44 | CC1CCN(C(=O)COc2ncnc3ccccc23)CC1 | -1.92
45 | COc1ccc(CCC(=O)Nc2ncc(C)s2)cc1OC | -1.11
46 | CC(=O)Nc1ccc(NCC(=O)c2ccccc2)cc1 | 5.34
47 | O=C(Oc1ccccc1)N1CCOCC1 | 0.207
48 | CCCN1CCN(S(=O)(=O)c2ccc3c(c2)CCC(=O)N3)CC1 | -0.697
49 | COC(=O)c1c(NC(=O)CN(C)CC(=O)Nc2ccc(C)cc2)sc2c1CCC(C)C2 (stereo not drawn) | 0.538
50 | CCOC(=O)Cn1c(=O)oc2cc(S(=O)(=O)N(C)Cc3ccccc3)ccc21 | -0.806

Row | Compound | activity change, negative = inhibition [%]
51 | CC(C)Oc1cccc(C(=O)C2CCCN(C(=O)CCn3cnnn3)C2)c1 (stereo not drawn) | 0.618
52 | CC1CCC(NC(=O)c2nn(C)c3c2CSc2ccccc2-3)CC1 (stereo not drawn) | -0.08
53 | CCOC(=O)c1ccc(S(=O)(=O)NCC(C)(C)N2CCOCC2)cc1 | 0.845
54 | c1ccc(CN2CCCC3(CCCN(Cc4nc(COc5ccccc5)no4)C3)C2)cc1 (stereo not drawn) | -0.026
55 | O=C(COc1ccc(Cl)cc1)Nc1cc(NC(=O)COc2ccc(Cl)cc2)cc(C(=O)O)c1 | 9.23
56 | CN(Cc1cnccn1)Cc1nc(Cc2ccccc2F)no1 | 0.187
57 | CCCNC(=O)C1CCC(CNS(=O)(=O)c2ccc3c(c2)CC(C)N3C(C)=O)CC1 (stereo not drawn) | 0.309
58 | Fc1ccc(Cn2cc(C(=S)N3CCOCC3)c3ccccc32)cc1 | 0.943
59 | CCC(=O)N1CCc2cc(Br)cc(S(=O)(=O)N3CCCCC3CC)c21 (stereo not drawn) | -1.65
60 | CC1CCN(Cc2nnnn2CCCC(=O)NCCc2cnn(C)c2)CC1 | -1.37
61 | Cc1ccc(O)c(-c2cc(-c3cccc(Br)c3)n[nH]2)c1 | 0.711
62 | C=CCc1ccc(OCCCCN2CC(C)OC(C)C2)c(OC)c1 (stereo not drawn) | 0.21
63 | Cc1noc(NS(=O)(=O)c2ccc(NC(=O)c3ccc(N(C)C)cc3)cc2)c1C | -0.732
64 | Cc1ccc(NC(=O)CN(C)C(=O)COc2cccc3ccc(C)nc23)cc1 | -0.235
65 | COc1ccc(-c2[nH]ncc2CNC(C)CCn2cccn2)cc1F (stereo not drawn) | -0.462
66 | Cc1ccc(N2CCN(CCCCN3C(=O)C4CCCN4C3=O)CC2)cc1 (stereo not drawn) | -1.07
67 | COc1ccc(-c2csc(N3C(=O)CNC3=S)n2)cc1 | -9.99
68 | CCN1CCCc2cc(CN(CCN3CCOCC3)C(=S)Nc3cccc(C)c3)ccc21 | 1.91
69 | N#Cc1ccc(NC(=O)NN2CCCCCC2)cc1 | 2.36
70 | N/N=C(\c1ccccc1)c1cc(Br)ccc1N | 1.57
71 | COc1ccc(NC(=O)Oc2cc(C)ccc2C(C)C)cc1 | -0.959
72 | OCCCc1cn(Cc2ccccc2)c2ccccc12 | -0.804
73 | O=C(Cn1cccc1C(=O)c1ccccc1)NCc1ccccc1Cl | -3.87
